Test results reported in PubChem BioAssay (NCATS).
Several values for one entry are separate records, joined by “and”; a condition that tells them apart may be missing. Equal entries are not always repeated. Results filed as inconclusive are left out. Activity calls are given as the source filed them. Unless noted, calls come from the whole dose curve; as a rule, active = well fitted curve in the direction sought with a large enough effect; inconclusive = small, poorly fitted or top-dose-only effect, or another doubt; inactive = no such curve, though single readings can be large; an effect the other way counts as inactive or inconclusive.

Legend:
[1] = molecular target: Glutathione peroxidase 1 (Homo sapiens) (UniProt P07203); assay: Primary qHTS Assay for Inhibitors of Recombinant Selenoprotein Glutathione Peroxidase 1 (GPX1) (AID 1845191); note: nearly all actives have a fitted effect of over 65% in size; for activity, negative = inhibition: % is set by controls: 0 for no effect and ±100 for the full control effect
Method in brief: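 Recombinant GPX1 (10 nM final) was preincubated with compound for 30 min at room temperature, then reacted with 1 mM GSH, 0.5 mM CHP, 0.5 mM NADPH and 100 nM glutathione reductase; NADPH fluorescence (340/450 nm) was read at 0 and 15 min.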

[2] = qHTS assay to identify inhibitors of the type 1 interferon - major histocompatibility complex class I in skeletal muscle: Counter screen cell viability and HiBit confirmation (AID 1347412); details: iHSKM muscle cells + IFN-b, HiBiT or CellTiter-Glo, 24 h; for Potency: HiBiT; note: potency is the fitted concentration of half-maximal effect; for activity change, negative = inhibition: % is set by controls: 0 for no effect and ±100 for the full control effect; for all read-outs here: nearly all actives have a fitted effect of over 60% in size
Method in brief: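 HLA-B*08:01–HiBiT knock-in immortalized human myoblasts (C25cl48) stimulated with 4.0 ng/ml human IFN-beta and dosed with compound in a 12-point 1:3 titration (top final 46 uM). After 24 hrs at 37 C, HiBiT lytic luminescence or CellTiter Glo ATP read out.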

[3] = qHTS for differential inhibitors of proliferation of Plasmodium falciparum line 7G8 (AID 1815);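 note: parasite growth measured after three days of incubation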; note: potency is the fitted concentration of half-maximal effect;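 for activity change, negative = inhibition: plate controls were vehicle wells for no effect and reference inhibitor wells for full effect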
[4] = qHTS for differential inhibitors of proliferation of Plasmodium falciparum line GB4 (AID 1816); details: Potency: Plasmodium falciparum GB4 proliferation inhibition;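 note: parasite growth measured after 72 h incubation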; note: potency is the fitted concentration of half-maximal effect;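 for activity change, negative = inhibition: 0% = vehicle DMSO and -100% = reference inhibitor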
[5] = qHTS for differential inhibitors of proliferation of Plasmodium falciparum line Dd2 (AID 1882); details: Potency: Plasmodium falciparum Dd2 proliferation inhibition; note: nearly all actives have a fitted effect of over 65% in size; note: potency is the fitted concentration of half-maximal effect;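 for activity change, negative = inhibition: plate controls were DMSO vehicle for no effect and 0.29 µM artemisinin for full effect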
Method in brief: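 Dd2-infected erythrocytes (0.3% parasitemia, 2.5% hematocrit final) incubated with compound 72 h at 37 C, 5% CO2; lysed with saponin/Triton buffer containing SYBR Green I, incubated overnight in the dark, then read by fluorescence (485/535 nm). Normalized to 0.29 uM artemisinin and DMSO.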

[6] = molecular target: RecQ-like DNA helicase BLM (Homo sapiens) (UniProt P54132); assay: qHTS Validation Assay for Inhibitors of Bloom's syndrome helicase (BLM) (AID 2364);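 note: plate controls were DMSO vehicle for no effect and enzyme-free control for full effect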
Method in brief: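 BLM 50 nM in 25 mM Tris-HCl pH 8.0, 5 mM NaCl, 2 mM MgCl2, 1 mM DTT, 0.01% Tween-20, 2.5 ug/ml poly(dI-dC); 15 min cpd preinc, RT. Start: 200 nM forked DNA + 2 mM ATP (final). TAMRA read, 2 reads 2 h apart.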

[7] = qHTS Assay for Modulators of Human Peripheral Myelin Protein 22 (PMP22) Expression/Activity (AID 1967; active = well fitted curve in the direction sought with a large enough effect in the signal ratio; the % refers to the signal ratio;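 note: 0% = untreated cells and 100% end not stated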)
Method in brief: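 MSC80 mouse Schwann cells stably carrying Pmp22 promoter–green click beetle luciferase plus EF-alpha–red luciferase control were dosed for 24h at 37 °C. Dual-colour luminescence was filter-overlap corrected; %Activity came from green/red ratio versus untreated cells.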

[8] = molecular target: Ubiquitin carboxyl-terminal hydrolase 1 (Homo sapiens) (UniProt O94782); assay: Inhibitors of USP1/UAF1: Pilot qHTS (AID 504865); note: nearly all actives have a fitted effect of over 35% in size; note: potency is the fitted concentration of half-maximal effect;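 for activity change, negative = inhibition: rhodamine fluorescence freed from ubiquitin-rhodamine substrate followed over time; top concentration of the series differs between compounds; % is set by controls: 0 for no effect and ±100 for the full control effect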
Method in brief: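 USP1/UAF1 complex (1nM) preincubated with compound 15 min at room temperature, then Ub-Rho substrate (150nM final) added. Fluorescence read kinetically at 480/540 nm, 6 reads every 60 seconds. Buffer: 50mM HEPES pH 7.8, 0.5mM EDTA, 0.1 mg/ml BSA, 1mM TCEP, 0.01% Tween-20.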

[9] = molecular target: Voltage-gated inwardly rectifying potassium channel KCNH2 (Homo sapiens) (UniProt Q12809); assay: qHTS Assay for Small Molecule Inhibitors of the Human hERG Channel Activity (AID 588834);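 note: lower thallium flux fluorescence means stronger hERG block; nearly all actives have a fitted effect of over 50% in size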; note: potency is the fitted concentration of half-maximal effect; for activity change, negative = inhibition: top concentration of the series differs between compounds; % is set by controls: 0 for no effect and ±100 for the full control effect
Method in brief: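 U2OS cells transduced with hERG via BacMam (MOI ~100), plated 2000/well, loaded with FluxOR thallium dye, compound ~10 min, then stimulation buffer; fluorescence decrease read kinetically; AC50 from Hill fits.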

[10] = molecular target: Luciferin 4-monooxygenase (Photinus pyralis) (UniProt P08659); assay: Biochemical firefly luciferase enzyme assay for NPC (AID 624030);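 note: purified P. pyralis luciferase at 10 nM with luciferin and ATP substrate; 0% = DMSO and -100% = full luciferase inhibition by PTC124 control; nearly all actives have a fitted effect of over 70% in size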
Method in brief: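 Counter-screen for direct inhibition of the luciferase enzyme by approved-drug library compounds, run at 10 nM enzyme in 50 mM Tris acetate (final). Luminescence was read within 5 min of enzyme-buffer addition and normalized to PTC124 versus DMSO (0%).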

[11] = qHTS profiling for inhibitors of Plasmodium falciparum proliferation (AID 504749);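 note: 0% = DMSO vehicle and full inhibition = artemisinin control; nearly all actives have a fitted effect of over 60% in size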; details: P. falciparum in erythrocytes, SYBR Green DNA, 72 h, at 28.7 µM (top of the series)
Method in brief: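 Parasite proliferation within erythrocytes, 72 h exposure. Endpoint: SYBR Green I fluorescence after overnight lysis at room temperature. Controls: 0.29 uM artemisinin, DMSO.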

[12] = molecular target: Glucocorticoid receptor (Homo sapiens) (UniProt P04150); assay: GR-GFP Redistribution (AID 450;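 active = compounds whose dose series gives a full or clear partial fitted curve of increased nuclear translocation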; note: potency is the fitted concentration of half-maximal effect); details: U2OS GR-GFP nuclear translocation, laser cytometry, 2 h
[13] = molecular target: Glucocorticoid receptor (Homo sapiens) (UniProt P04150); assay: GR-EFC Redistribution (AID 451; calls by dose curve; note: potency is the fitted concentration of half-maximal effect); details: CHO-K1 GR-EFC translocation, beta-gal luminescence, 2 h
Method in brief: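 CHO-K1 cells stably expressing nuclear-localized β-gal enzyme acceptor and GR fused C-terminally to the enzyme donor fragment; ligand-driven nuclear translocation restores β-gal by complementation. Compounds titrated up to 46 uM final, 2 h at 37 °C; luminescence read.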

[14] = molecular target: 3',5'-cyclic-AMP phosphodiesterase 4B (Homo sapiens) (UniProt Q07343); assay: qHTS Assay for Inhibitors of PDE-IV (AID 607; active = well fitted activation curve with a large enough effect in the main read-out, with a control signal flat, not every such curve was filed as active; note: potency is the fitted concentration of half-maximal effect)
Method in brief: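 ACTOne HEK293 cells carry a modified cAMP-gated CNG channel and express endogenous PDE4; plated 1000 cells/well, compounds up to 22.9 uM final. Membrane-potential dye fluorescence (ex 535/em 590) was read; parental cells received 10 uM forskolin + 100 uM RO 20-1724.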

Sequence of 3',5'-cyclic-AMP phosphodiesterase 4B (Homo sapiens) (Q07343 whole entry, looked up): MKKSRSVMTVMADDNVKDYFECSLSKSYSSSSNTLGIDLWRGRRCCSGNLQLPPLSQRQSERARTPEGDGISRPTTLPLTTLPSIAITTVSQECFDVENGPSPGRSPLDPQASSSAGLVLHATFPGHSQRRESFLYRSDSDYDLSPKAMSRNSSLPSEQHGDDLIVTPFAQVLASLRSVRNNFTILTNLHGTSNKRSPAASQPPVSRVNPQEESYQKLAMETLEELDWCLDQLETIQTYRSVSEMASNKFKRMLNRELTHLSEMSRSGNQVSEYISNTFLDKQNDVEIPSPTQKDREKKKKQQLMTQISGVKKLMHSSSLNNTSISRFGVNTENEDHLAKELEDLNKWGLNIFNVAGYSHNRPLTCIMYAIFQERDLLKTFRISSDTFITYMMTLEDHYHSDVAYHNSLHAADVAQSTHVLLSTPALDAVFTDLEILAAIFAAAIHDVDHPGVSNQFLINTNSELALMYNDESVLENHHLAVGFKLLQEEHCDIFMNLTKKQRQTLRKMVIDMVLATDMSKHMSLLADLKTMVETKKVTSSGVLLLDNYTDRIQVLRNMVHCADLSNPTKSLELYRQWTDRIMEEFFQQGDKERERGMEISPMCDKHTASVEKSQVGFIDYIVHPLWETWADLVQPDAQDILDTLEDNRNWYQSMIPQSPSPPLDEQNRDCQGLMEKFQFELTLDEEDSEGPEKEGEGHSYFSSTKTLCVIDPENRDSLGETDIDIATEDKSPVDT
Sequence of Ubiquitin carboxyl-terminal hydrolase 1 (Homo sapiens) (O94782 whole entry, looked up): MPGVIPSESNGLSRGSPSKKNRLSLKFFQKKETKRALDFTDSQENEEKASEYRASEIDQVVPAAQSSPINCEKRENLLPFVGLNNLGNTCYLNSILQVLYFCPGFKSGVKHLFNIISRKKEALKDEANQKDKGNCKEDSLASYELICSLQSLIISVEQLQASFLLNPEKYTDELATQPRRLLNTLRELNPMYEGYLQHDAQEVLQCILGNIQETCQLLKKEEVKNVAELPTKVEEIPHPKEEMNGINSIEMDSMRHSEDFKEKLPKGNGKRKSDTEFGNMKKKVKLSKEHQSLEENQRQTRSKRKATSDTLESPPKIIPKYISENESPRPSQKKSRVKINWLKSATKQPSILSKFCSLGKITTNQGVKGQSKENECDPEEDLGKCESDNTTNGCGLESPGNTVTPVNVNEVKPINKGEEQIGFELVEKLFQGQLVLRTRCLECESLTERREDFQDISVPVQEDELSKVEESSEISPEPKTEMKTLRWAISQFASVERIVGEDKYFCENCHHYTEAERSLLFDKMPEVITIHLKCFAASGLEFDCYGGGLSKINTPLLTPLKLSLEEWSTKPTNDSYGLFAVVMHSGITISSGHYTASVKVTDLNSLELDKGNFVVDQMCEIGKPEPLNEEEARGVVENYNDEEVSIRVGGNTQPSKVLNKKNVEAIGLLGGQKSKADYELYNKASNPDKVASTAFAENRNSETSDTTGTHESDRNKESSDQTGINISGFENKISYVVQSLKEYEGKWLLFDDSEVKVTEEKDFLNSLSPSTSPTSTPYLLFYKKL
Sequence of Luciferin 4-monooxygenase (Photinus pyralis) (P08659 whole entry, looked up): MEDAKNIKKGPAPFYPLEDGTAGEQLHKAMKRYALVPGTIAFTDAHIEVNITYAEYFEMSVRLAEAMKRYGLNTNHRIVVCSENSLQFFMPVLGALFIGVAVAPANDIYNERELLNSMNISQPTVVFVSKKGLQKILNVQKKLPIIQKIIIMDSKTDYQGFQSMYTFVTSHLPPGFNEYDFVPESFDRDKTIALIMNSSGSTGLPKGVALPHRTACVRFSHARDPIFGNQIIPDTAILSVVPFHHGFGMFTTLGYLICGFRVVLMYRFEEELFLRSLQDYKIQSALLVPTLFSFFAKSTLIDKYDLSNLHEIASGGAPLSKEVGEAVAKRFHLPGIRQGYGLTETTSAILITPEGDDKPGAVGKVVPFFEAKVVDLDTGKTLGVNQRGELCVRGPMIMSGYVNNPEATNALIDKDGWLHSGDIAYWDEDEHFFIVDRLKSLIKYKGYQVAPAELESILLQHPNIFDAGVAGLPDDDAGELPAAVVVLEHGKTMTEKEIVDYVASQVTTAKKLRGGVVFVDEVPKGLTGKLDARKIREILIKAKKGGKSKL
Sequence of RecQ-like DNA helicase BLM (Homo sapiens) (P54132 whole entry, looked up): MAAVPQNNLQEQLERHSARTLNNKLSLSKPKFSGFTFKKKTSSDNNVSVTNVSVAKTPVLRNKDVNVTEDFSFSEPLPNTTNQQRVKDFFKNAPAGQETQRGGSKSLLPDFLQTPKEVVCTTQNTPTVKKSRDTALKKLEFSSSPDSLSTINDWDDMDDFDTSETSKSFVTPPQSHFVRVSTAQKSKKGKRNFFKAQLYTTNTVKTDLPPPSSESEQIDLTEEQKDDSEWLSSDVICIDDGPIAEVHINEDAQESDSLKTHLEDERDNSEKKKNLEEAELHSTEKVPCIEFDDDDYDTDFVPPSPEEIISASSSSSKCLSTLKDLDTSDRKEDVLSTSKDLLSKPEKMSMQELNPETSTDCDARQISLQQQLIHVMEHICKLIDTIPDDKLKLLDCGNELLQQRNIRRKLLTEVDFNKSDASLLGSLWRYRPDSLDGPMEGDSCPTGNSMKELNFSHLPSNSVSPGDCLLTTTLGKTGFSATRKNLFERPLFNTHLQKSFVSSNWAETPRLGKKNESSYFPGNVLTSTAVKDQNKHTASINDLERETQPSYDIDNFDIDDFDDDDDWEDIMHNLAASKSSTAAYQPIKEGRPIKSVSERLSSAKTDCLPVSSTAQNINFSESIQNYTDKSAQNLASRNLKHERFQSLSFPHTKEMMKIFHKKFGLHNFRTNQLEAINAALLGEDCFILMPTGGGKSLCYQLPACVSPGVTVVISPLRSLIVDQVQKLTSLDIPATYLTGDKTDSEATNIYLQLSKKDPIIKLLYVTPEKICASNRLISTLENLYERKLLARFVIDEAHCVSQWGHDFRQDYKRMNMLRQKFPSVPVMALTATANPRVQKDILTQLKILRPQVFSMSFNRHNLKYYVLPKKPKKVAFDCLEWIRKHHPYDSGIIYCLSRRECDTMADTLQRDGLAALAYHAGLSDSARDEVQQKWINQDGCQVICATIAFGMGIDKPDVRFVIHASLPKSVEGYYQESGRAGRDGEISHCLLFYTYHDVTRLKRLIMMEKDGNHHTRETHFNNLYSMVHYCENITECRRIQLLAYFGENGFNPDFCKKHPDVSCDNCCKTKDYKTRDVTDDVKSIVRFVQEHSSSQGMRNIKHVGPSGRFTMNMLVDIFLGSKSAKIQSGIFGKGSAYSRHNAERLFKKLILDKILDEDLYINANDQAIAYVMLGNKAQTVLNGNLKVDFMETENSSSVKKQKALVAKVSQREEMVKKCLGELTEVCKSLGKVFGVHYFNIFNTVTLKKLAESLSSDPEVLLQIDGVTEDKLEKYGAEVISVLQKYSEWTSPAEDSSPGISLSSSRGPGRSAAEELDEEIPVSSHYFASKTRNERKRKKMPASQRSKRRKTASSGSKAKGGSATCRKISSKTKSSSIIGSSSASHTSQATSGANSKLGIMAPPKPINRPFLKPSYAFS
Sequence of Glucocorticoid receptor (Homo sapiens) (P04150 whole entry, looked up, the tested form may be a part): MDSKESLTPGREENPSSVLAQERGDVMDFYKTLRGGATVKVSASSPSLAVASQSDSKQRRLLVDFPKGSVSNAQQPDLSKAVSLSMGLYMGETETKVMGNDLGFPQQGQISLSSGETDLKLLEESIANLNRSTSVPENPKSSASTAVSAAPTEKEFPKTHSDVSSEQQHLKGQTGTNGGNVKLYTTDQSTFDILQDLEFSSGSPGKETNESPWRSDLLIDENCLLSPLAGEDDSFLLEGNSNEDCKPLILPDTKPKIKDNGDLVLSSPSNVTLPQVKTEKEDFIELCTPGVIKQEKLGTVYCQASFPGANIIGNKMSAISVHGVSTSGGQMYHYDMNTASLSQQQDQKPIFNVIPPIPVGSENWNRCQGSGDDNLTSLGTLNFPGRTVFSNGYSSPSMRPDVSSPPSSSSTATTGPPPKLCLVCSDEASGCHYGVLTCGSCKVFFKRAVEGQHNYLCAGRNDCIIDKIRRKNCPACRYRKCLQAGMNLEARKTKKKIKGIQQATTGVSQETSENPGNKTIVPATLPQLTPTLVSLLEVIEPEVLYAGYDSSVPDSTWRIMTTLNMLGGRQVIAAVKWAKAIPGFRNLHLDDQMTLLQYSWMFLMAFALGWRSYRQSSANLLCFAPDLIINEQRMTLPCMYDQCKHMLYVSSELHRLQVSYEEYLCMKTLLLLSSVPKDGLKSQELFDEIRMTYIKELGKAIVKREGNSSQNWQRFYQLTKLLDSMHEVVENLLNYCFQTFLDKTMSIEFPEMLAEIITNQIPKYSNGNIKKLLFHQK
Sequence of Glutathione peroxidase 1 (Homo sapiens) (P07203 whole entry, looked up): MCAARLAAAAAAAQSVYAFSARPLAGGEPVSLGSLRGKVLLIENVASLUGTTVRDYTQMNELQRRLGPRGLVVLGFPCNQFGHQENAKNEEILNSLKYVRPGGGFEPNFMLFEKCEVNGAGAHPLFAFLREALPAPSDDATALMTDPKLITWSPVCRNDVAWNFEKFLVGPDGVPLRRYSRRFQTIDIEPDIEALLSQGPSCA

COC(=O)[C@]12CCC(C)(C)C[C@H]1[C@H]1C(=O)C=C3[C@@]4(C)C=C(C#N)C(=O)C(C)(C)[C@@H]4CC[C@@]3(C)[C@]1(C)CC2
active: Potency [2] 1.57 µM
inactive: Potency [1]

COc1ccc2c(c1O)-c1cccc3c1C(C2)N(C)CC3 (stereo unspecified)
active: Potency [3] 8.91 µM | Potency [4] 8.91 µM | Potency [5] 11.2 µM
inactive: outcome [6]

Oc1ccc2c3c1O[C@H]1[C@@H](O)CC[C@@]4(O)C(C2)N(CC2CCC2)CCC314 (stereo partly specified)
active: Potency [9] 5.01 µM
inactive: Potency [3] | Potency [5] | outcome [7] | outcome [6] | Potency [8] | Potency [10] | activity, negative = inhibition ([11]; parasite line A) 12% | activity, negative = inhibition ([11]; parasite line B) 0.575%

C[C@H]1C2Cc3ccc(O)cc3[C@]1(C)CCN2CC1CC1
active: Potency [4] 11.2 µM | Potency [5] 7.94 µM
inactive: outcome [7] | outcome [6] | Potency [10]

NNCc1cccc(O)c1
active: Potency [3] 12.6 µM
inactive: Potency [12] > 46 µM | Potency [13] > 46 µM | Potency [14] | Potency [9]

C#CCN(C)C(C)Cc1ccccc1 (stereo unspecified)
inactive: Potency [12] > 20.6 µM | Potency [3] | Potency [4] | Potency [5] | outcome [7] | outcome [6] | Potency [9]

CC[C@@H](CO)NC(=O)[C@H]1C=C2c3cccc4c3c(cn4C)C[C@H]2N(C)C1
inactive: Potency [14] | Potency [9]
active: Potency [8] 35.5 µM

C[C@H]1OC[C@@H](C[N+](C)(C)C)O1
inactive: Potency [12] > 46 µM and > 20.6 µM | Potency [13] > 46 µM | Potency [3] | Potency [4] | Potency [5] | outcome [7] | outcome [6]

O=C1/C(=C\c2ccccc2)C[C@@]2(O)[C@H]3Cc4ccc(O)c5c4[C@@]2(CCN3CC2CC2)[C@H]1O5
active: Potency [2] 3.52 µM

Nc1ncnc2c1ncn2[C@@H]1O[C@H](COP(=O)(O)CP(=O)(O)OP(=O)(O)O)[C@H](O)[C@H]1O
inactive: Potency [3] | Potency [4] | Potency [5] | outcome [7] | Potency [9]

COc1cc(C[C@@H](C)N)c(OC)cc1I
active: Potency [4] 12.6 µM | Potency [5] 7.08 µM
inactive: outcome [6] | Potency [9]

CN1CCC23CCCC[C@H]2C1Cc1ccc(O)cc13 (stereo partly specified)
inactive: outcome [7]
active: Potency [3] 6.31 µM | Potency [5] 5.01 µM

CCCN(CCC)[C@@H]1CCc2c(F)ccc(O)c2C1
active: Potency [3] 1.12 µM | Potency [4] 0.355 µM | Potency [5] 1.41 µM
inactive: outcome [6] | Potency [9]

COc1cc(C=C(C#N)C#N)cc(O)c1O
inactive: Potency [12] > 46 µM | Potency [13] > 46 µM | Potency [14]
active: Potency [4] 12.6 µM

NC(Cn1ccc(=O)[nH]c1=O)C(=O)O (stereo unspecified)
inactive: Potency [3] | Potency [4] | Potency [5] | outcome [7] | Potency [9]

C/C1=C/C[C@@H](/C(C)=C/c2csc(C)n2)OC(=O)C[C@H](O)C(C)(C)C(=O)[C@H](C)[C@@H](O)[C@@H](C)CCC1
inactive: Potency [1] | activity change, negative = inhibition ([2]; Viability, at 45.9 µM (top of the series)) -15.3%

COC(=O)C(N)CCCN=C(N)N[N+](=O)[O-] (stereo unspecified)
inactive: Potency [3] | Potency [4] | Potency [5] | outcome [7]

CC(C)(O)C1C2OC(=O)C1[C@]1(O)C[C@H]3O[C@]34C(=O)O[C@H]2[C@]14C (stereo partly specified) (tested in a mixture with another compound)
inactive: Potency [3] | Potency [4] | Potency [5] | Potency [8] | Potency [10] | activity, negative = inhibition ([11]; parasite line A) 14% | activity, negative = inhibition ([11]; parasite line B) -0.69%

CCN1C[C@]2(C)CC[C@H](O)[C@@]34[C@@H]5C[C@@H]6[C@@H](OC)C[C@@](O)(C5[C@H]6O)[C@@H](C[C@@H]23)[C@@H]14
inactive: Potency [3] | Potency [5] | outcome [7] | Potency [9]

C=CCN1CC[C@@]2(C)c3cc(O)ccc3CC1[C@@H]2C
inactive: outcome [7] | outcome [6] | Potency [9]
active: Potency [3] 7.94 µM | Potency [4] 12.6 µM

CCCCN1C2CCC1CC(OC(c1ccc(F)cc1)c1ccc(F)cc1)C2 (stereo unspecified)
active: Potency [3] 2 µM | Potency [4] 1.58 µM | Potency [5] 3.98 µM | Potency [9] 0.0891 µM

CCCN1CCCC(c2cccc(O)c2)C1 (stereo unspecified)
inactive: outcome [7] | outcome [6]
active: Potency [3] 8.91 µM | Potency [4] 12.6 µM

COc1ccc2c3c1O[C@H]1C(=O)CC[C@@]4(O)C(C2)N(CC2CC2)CCC314 (stereo partly specified)
inactive: outcome [7]

CC1Cc2cc3c(cc2C(c2ccc(N)cc2)=NN1)OCO3 (stereo unspecified)
active: Potency [3] 12.6 µM

CCNC(=O)[C@H]1O[C@@H](n2cnc3c(N)ncnc32)[C@H](O)[C@H]1O
inactive: Potency [3] | Potency [4] | Potency [5] | outcome [7]

CCN(CC)C(=O)N[C@@H]1C[C@@H]2c3cccc4[nH]cc(c34)C[C@H]2N(C)C1
inactive: Potency [8] | Potency [10]
active: Potency [3] 5.62 µM | Potency [4] 6.31 µM

NCC#Cc1ccccc1
inactive: Potency [12] > 46 µM | Potency [13] > 46 µM | Potency [14] | Potency [4] | Potency [5]

CCCN1CCC[C@@H]2Cc3n[nH]cc3C[C@H]21
inactive: Potency [4] | Potency [5] | outcome [7]

C[C@]12CC[C@H]3[C@@H](CCC4C[C@H](O)CC[C@@]43C)[C@@H]1CC[C@@H]2O (stereo partly specified)
inactive: Potency [3] | Potency [4] | Potency [5] | outcome [7] | outcome [6] | Potency [9]

CCCN1CCC[C@@H](c2cccc(C#N)c2)C1
inactive: Potency [5] | outcome [7] | Potency [9]

CN1C[C@@H](CS(=O)(=O)N(C)C)C[C@@H]2c3cccc4c3c(cn4C)C[C@H]21
inactive: outcome [6] | Potency [9]

CCCN(CCC)C(=O)Cc1c(-c2ccc(Cl)cc2)nc2c(Cl)cc(Cl)cn12
active: Potency [14] 2.51 µM
inactive: Potency [12] > 46 µM | Potency [13] > 46 µM | outcome [7] | Potency [9]

C[N+]1(C)C2CC(OC(=O)C(CO)c3ccccc3)CC1C1OC12 (stereo unspecified)
inactive: Potency [3] | Potency [4] | Potency [5] | outcome [7] | outcome [6] | Potency [9]

N#CC(=Cc1ccc(O)c(O)c1)C(N)=S
inactive: Potency [5] | Potency [9]

CCC(CO)NC(=O)[C@@H]1C=C2c3cccc4[nH]cc(c34)C[C@H]2N(C)C1 (stereo partly specified)
active: Potency [3] 10 µM

CC12CCC3C(CCC4=C(O)C(=O)CCC43C)C1CCC2=O (stereo unspecified)
inactive: Potency [4] | Potency [5] | outcome [7] | outcome [6] | Potency [8] | Potency [9] | Potency [10]

CCCC[N+]1(C)C2CC(OC(=O)C(CO)c3ccccc3)CC1C1OC12 (stereo unspecified)
inactive: Potency [3] | Potency [4] | Potency [5] | Potency [8] | Potency [9] | Potency [10] | activity, negative = inhibition ([11]; parasite line A) -8.81% | activity, negative = inhibition ([11]; parasite line B) -5.62%

CNC(C)[C@@H](O)c1ccc(O)cc1 (stereo partly specified)
inactive: Potency [8] | Potency [10] | activity, negative = inhibition ([11]; parasite line A) 1.09% | activity, negative = inhibition ([11]; parasite line B) 3.21%
